Growth data for nine compounds are collected here from PubChem BioAssay (NCI).

Test systems include SR leukemia; RPMI-8226 leukemia; OVCAR-8 ovarian; OVCAR-5 ovarian; OVCAR-4 ovarian; SK-OV-3 ovarian; IGROV1 ovarian; OVCAR-3 ovarian; HS 578T breast; NCI/ADR-RES ovarian; T-47D breast; BT-549 breast; MDA-MB-435 melanoma; SW-620 colon; MCF7 breast; HCT-116 colon; HCC-2998 colon; KM12 colon.
Common to all, as to experiment: NCI-60 one-dose screen, 48 h (100 = growth as untreated, 0 = no growth, -100 = all killed)
Details in all cases: 10 µM unless noted

Molecules are shown by their SMILES. About 83,000 compounds went through this panel and 20% of them were active in at least one assay; those are over-represented in the sample as a whole.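 Testing used 96-well plates and a 48-hour single-concentration exposure. Example: -40 means 40% of the starting cells died.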 Unmarked numbers belong to inactive results. The source made the active and inactive calls. The calls were made as follows: active = growth percent below 10; inactive = the rest.

Consider `O=[N+]([O-])c1cccc(C2CC(c3ccccc3)=Nc3ccccc3S2)c1` (stereo not given), for which the growth in the assay on SR leukemia was -40.3% (active); in the assay with RPMI-8226 leukemia, 16.1%; with OVCAR-8 ovarian it was 61.9%; in the assay with OVCAR-5 ovarian, 109%; with OVCAR-4 ovarian it was 81.7%; with SK-OV-3 ovarian, 97.7%. Besides, the growth in the assay on IGROV1 ovarian is 91.8%; in the assay on OVCAR-3 ovarian, 88%; with HS 578T breast it was 95.9%; in the assay with NCI/ADR-RES ovarian, 98.3%; in the assay on T-47D breast, 84.9%; in the assay on BT-549 breast, 78.5%. Further, the growth was 112% in the assay with MDA-MB-435 melanoma; 25.6% in the assay on SW-620 colon; 16.2% in the assay on MCF7 breast; 47.9% with HCT-116 colon; 108% with HCC-2998 colon.
With `Cl/C(=N\Nc1ccccc1)c1ccccc1`, the growth was 123% in the assay on SR leukemia; 104% with RPMI-8226 leukemia; 75.8% in the assay with OVCAR-8 ovarian; 99.1% in the assay on OVCAR-5 ovarian; 92.1% in the assay with OVCAR-4 ovarian; 89.4% with SK-OV-3 ovarian. Further, the growth in the assay on IGROV1 ovarian is 85.6%; with OVCAR-3 ovarian, 91.4%; in the assay on HS 578T breast it was 108%; in the assay with NCI/ADR-RES ovarian it was 82.9%; in the assay with T-47D breast, 89.9%; with BT-549 breast it was 98.8%. Also, the growth is 80.6% with MDA-MB-435 melanoma; 105% with SW-620 colon; 87.4% with MCF7 breast; 102% in the assay on HCT-116 colon; 102% in the assay with HCC-2998 colon.
Consider `COc1cc2c(cc1O)CCc1cc(O)cc(OC)c1-2`, for which the growth was 77.4% in the assay on SR leukemia; 75.5% in the assay on RPMI-8226 leukemia; 88.1% in the assay on OVCAR-8 ovarian; 109% with OVCAR-5 ovarian; 94.9% in the assay with OVCAR-4 ovarian; 96.9% in the assay with SK-OV-3 ovarian. Moreover, the growth in the assay on IGROV1 ovarian was 105%; in the assay with OVCAR-3 ovarian, 95.6%; in the assay on HS 578T breast, 83.3%; in the assay on NCI/ADR-RES ovarian it was 99%; in the assay with T-47D breast, 98%; with BT-549 breast, 79.9%. The growth is 96.2% in the assay on MDA-MB-435 melanoma; 109% in the assay on SW-620 colon; 97.8% in the assay with MCF7 breast; 93.7% with HCT-116 colon; 110% in the assay with HCC-2998 colon.
Regarding `COc1cccc(-c2nc3sccn3c2-c2ccnc(NCCCNS(=O)(=O)c3ccc(Cl)cc3)c2)c1`, the growth with SR leukemia is 50%; with RPMI-8226 leukemia, 9.05% (active); in the assay on OVCAR-8 ovarian it was 31.1%; in the assay with OVCAR-5 ovarian it was 90.6%; with OVCAR-4 ovarian it was 43.1%; in the assay on SK-OV-3 ovarian it was 75.3%. Besides, the growth was 42% in the assay with IGROV1 ovarian; 51.3% in the assay on OVCAR-3 ovarian; 65.3% in the assay on HS 578T breast; 26.9% in the assay with NCI/ADR-RES ovarian; 2.4% (active) in the assay on T-47D breast; 34.4% in the assay with BT-549 breast. Besides, the growth was 38.4% in the assay with MDA-MB-435 melanoma; 58.3% in the assay on SW-620 colon; 34.6% in the assay with MCF7 breast; 44% with HCT-116 colon; 66.5% with HCC-2998 colon.
Take `CS(=O)CCCCCN=C=S` (stereo not given): the growth is -13.9% (active) in the assay with SR leukemia; 5.22% (active) with RPMI-8226 leukemia; -8.89% (active) in the assay with OVCAR-8 ovarian; 11.6% in the assay with OVCAR-5 ovarian; 21.4% in the assay on OVCAR-4 ovarian; 8.97% (active) with SK-OV-3 ovarian. The growth in the assay on IGROV1 ovarian was 7.98% (active); in the assay on OVCAR-3 ovarian, -20.4% (active); in the assay on HS 578T breast, 11.6%; in the assay with NCI/ADR-RES ovarian, 1.36% (active); in the assay with T-47D breast it was -26.3% (active); in the assay on BT-549 breast, 2.12% (active). Moreover, the growth is 20.4% in the assay on MDA-MB-435 melanoma; 5.5% (active) with SW-620 colon; 0.852% (active) in the assay with MCF7 breast; -2.02% (active) in the assay with HCT-116 colon; -11.3% (active) in the assay on HCC-2998 colon.
In the case of `O=C1O[C@H]([C@H](O)CO)C(O)=C1O`, the growth in the assay with SR leukemia is 88.5%; in the assay with RPMI-8226 leukemia it was 99.1%; in the assay with OVCAR-8 ovarian, 97%; in the assay with OVCAR-5 ovarian, 101%; with OVCAR-4 ovarian, 119%; in the assay on SK-OV-3 ovarian, 112%. Besides, the growth with IGROV1 ovarian is 104%; with OVCAR-3 ovarian, 104%; in the assay on HS 578T breast, 117%; in the assay with NCI/ADR-RES ovarian it was 96.6%; in the assay on T-47D breast it was 114%; in the assay with BT-549 breast, 93.1%. Further, the growth was 106% with MDA-MB-435 melanoma; 87.3% in the assay with SW-620 colon; 103% with MCF7 breast; 98.2% in the assay with HCT-116 colon; 98.3% with HCC-2998 colon.
Take `CN(C)c1ccc(/C=C\C2=[N+](C)c3ccccc3C2(C)C)cc1`: the growth with SR leukemia was 25%; with RPMI-8226 leukemia it was 66.5%; in the assay with OVCAR-8 ovarian, 20.8%; in the assay on OVCAR-5 ovarian, 27.9%; in the assay on OVCAR-4 ovarian, 35.5%; with SK-OV-3 ovarian, -11.6% (active). In addition, the growth with IGROV1 ovarian was 9.25% (active); with OVCAR-3 ovarian, -9.9% (active); in the assay with HS 578T breast, 9.83% (active); with NCI/ADR-RES ovarian it was 84.1%; in the assay on T-47D breast it was 0.627% (active); in the assay on BT-549 breast it was -4.12% (active). The growth in the assay on MDA-MB-435 melanoma is 3.88% (active); with SW-620 colon it was 10.3%; in the assay with MCF7 breast, 3.95% (active); in the assay on HCT-116 colon, 7.97% (active); in the assay on HCC-2998 colon, 23.4%.
Turning to `O=C1CCc2c(sc3[nH]c(=S)n(Cc4ccccc4)c(=O)c23)C1`, the growth is 15.5% in the assay with SR leukemia; 3.36% (active) in the assay with RPMI-8226 leukemia; 14.3% in the assay on OVCAR-8 ovarian; 9.59% (active) in the assay with OVCAR-5 ovarian; 21.8% with OVCAR-4 ovarian; 22.2% in the assay with SK-OV-3 ovarian. Moreover, the growth in the assay on IGROV1 ovarian is 34.2%; with OVCAR-3 ovarian it was 9.16% (active); with HS 578T breast, -3.81% (active); in the assay on NCI/ADR-RES ovarian, 4.56% (active); in the assay on T-47D breast it was 6.69% (active); with BT-549 breast, 10.6%. Also, the growth with MDA-MB-435 melanoma is 15%; with SW-620 colon it was 15.4%; in the assay with MCF7 breast it was 15.8%; with HCT-116 colon, 6.51% (active); with HCC-2998 colon, 23.9%; in the assay on KM12 colon, 5.93% (active).
`CC/C=C\C[C@H](O)C/C=C1/C(=O)C=C[C@@H]1C/C=C\CCCC(N)=O`: the growth with SR leukemia is -27% (active); with RPMI-8226 leukemia, 6.43% (active); in the assay with OVCAR-8 ovarian, 11.6%; in the assay with OVCAR-5 ovarian, 29.8%; in the assay on OVCAR-4 ovarian, 56.4%; with SK-OV-3 ovarian, 10.9%. In addition, the growth with IGROV1 ovarian is 10.4%; in the assay on OVCAR-3 ovarian it was 3.26% (active); with HS 578T breast, 55.2%; in the assay on NCI/ADR-RES ovarian it was 10.7%; with T-47D breast, 1.28% (active); with BT-549 breast, -12.6% (active). Moreover, the growth in the assay with MDA-MB-435 melanoma is 23.5%; with SW-620 colon it was 5.37% (active); in the assay with MCF7 breast, 7.66% (active); in the assay with HCT-116 colon, -69% (active); in the assay with HCC-2998 colon, -73.6% (active); with KM12 colon, -38.7% (active).
